Measurements reported in PubChem BioAssay (NCI).
Several values for one entry are separate records, joined by “and”; a condition that tells them apart may be missing. Identical values can stand only once. This is part of a sample that, as a whole, favours compounds with a hit. Of some 79,000 tested, about 15% had one in any assay. Activity calls are given as the source filed them. No stated cut-off is given here; in the data, active means growth inhibition above about 70%; inactive means the rest.

Experiment: NCI Yeast Anticancer Drug Screen. Data for the mec2-1 strain (AID 157)
Details: S. cerevisiae mec2-1 strain, at 5.0 µM (retest, dose inferred, filed as 0.5), stronger effect = higher value
Summary of the method: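 Vehicle-treated cultures served as reference for growth inhibition of compound-exposed mec2-1 yeast.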

| Structure (SMILES) | growth inhibition |
| --- | --- |
| CC(=O)OC(OC(C)=O)c1ccc2ccc3cccc4ccc1c2c34 | -1% (inactive) |
| CCCCC(O)CCCC | 14% (inactive) |
| CCCCCCCC[N+](C)(C)Cc1ccc(C[N+](C)(C)CCCCCCCC)cc1 | 15% (inactive) |
| CC(C)(N)COB(c1ccccc1)c1ccccc1 | -5% (inactive) |
| CCCCC(Oc1cc(C(C)(C)C)c(O)c(C(C)(C)C)c1)C(=O)O (configuration not stated) | 12% (inactive) |
| CCc1cc2c(c3c1C(=O)CC3)C(C)(C)CCC2 | 2% (inactive) |
| FC(F)(F)c1ccc(Cl)c(NC(=S)SC2CCCCC2)c1 | 0% (inactive) |
| Nc1ccc(-c2cccc(-c3ccccc3)c2)cc1 | -11% (inactive) |
| COc1cc(CSc2ccc(O)cc2)cc(OC)c1OC | -18% (inactive) |
| CNc1ccc([N+](=O)[O-])cc1 | 1% (inactive) |
| CCN(CC)CCNc1ccc(C)c2oc3ccc(O)cc3c(=O)c12 | 27% (inactive) |
| Cc1cc2c(c3c1C(=O)CC3)C(C)(C)CC2(C)C | -1% (inactive) |
| O=C(O)/C=C\c1cc2ccccc2c2ccccc12 | -11% (inactive) |
| COC(=O)CSc1nc2[nH]c(SC)c(C(N)=O)c2c(=O)n1-c1ccccc1 | -2% (inactive) |
| COc1ccc(C(=O)Nc2ccc(Cl)cc2)cc1 | -26% (inactive) |
| C=CCOC(=O)CCC(=O)N(CC)CC | -1% (inactive) |
| N#CCC(=O)N/N=C(/CC1(O)C(=O)Nc2c(Cl)cc(Cl)cc21)c1ccccc1 (configuration not stated) | 10% (inactive) |
| N#Cc1ccccc1[N+](=O)[O-] | 1% (inactive) |

Same assay, conditions: S. cerevisiae mec2-1 strain, at 50.0 µM (retest, dose inferred, filed as 5.0), stronger effect = higher value

| Structure (SMILES) | growth inhibition |
| --- | --- |
| CC(=O)OC(OC(C)=O)c1ccc2ccc3cccc4ccc1c2c34 | 78% (active) |
| CCCCC(O)CCCC | 18% (inactive) |
| CCCCCCCC[N+](C)(C)Cc1ccc(C[N+](C)(C)CCCCCCCC)cc1 | 26% (inactive) |
| CC(C)(N)COB(c1ccccc1)c1ccccc1 | 99% (active) |
| CCCCC(Oc1cc(C(C)(C)C)c(O)c(C(C)(C)C)c1)C(=O)O (configuration not stated) | 70% (active) |
| CCc1cc2c(c3c1C(=O)CC3)C(C)(C)CCC2 | 96% (active) |
| FC(F)(F)c1ccc(Cl)c(NC(=S)SC2CCCCC2)c1 | 97% (active) |
| Nc1ccc(-c2cccc(-c3ccccc3)c2)cc1 | 94% (active) |
| COc1cc(CSc2ccc(O)cc2)cc(OC)c1OC | -16% (inactive) |
| CNc1ccc([N+](=O)[O-])cc1 | 9% (inactive) |
| CCN(CC)CCNc1ccc(C)c2oc3ccc(O)cc3c(=O)c12 | 29% (inactive) |
| Cc1cc2c(c3c1C(=O)CC3)C(C)(C)CC2(C)C | 76% (active) |
| O=C(O)/C=C\c1cc2ccccc2c2ccccc12 | 99% (active) |
| COC(=O)CSc1nc2[nH]c(SC)c(C(N)=O)c2c(=O)n1-c1ccccc1 | -22% (inactive) |
| COc1ccc(C(=O)Nc2ccc(Cl)cc2)cc1 | -12% (inactive) |
| C=CCOC(=O)CCC(=O)N(CC)CC | 1% (inactive) |
| N#CCC(=O)N/N=C(/CC1(O)C(=O)Nc2c(Cl)cc(Cl)cc21)c1ccccc1 (configuration not stated) | 43% (inactive) |
| N#Cc1ccccc1[N+](=O)[O-] | 58% (inactive) |

Same assay, conditions: S. cerevisiae mec2-1 strain, at 50.0 µM, stronger effect = higher value

| Structure (SMILES) | growth inhibition |
| --- | --- |
| CC(=O)OC(OC(C)=O)c1ccc2ccc3cccc4ccc1c2c34 | 45.8% (inactive) |
| OCC(O)C(O)C(O)C(O)CNCC(O)C(O)C(O)C(O)CO (configuration not stated) | 15% (inactive) and 17.2% (inactive) and 10.3% (inactive) |
| NCC(=O)NC(CO)C(=O)O (configuration not stated) | -10.5% (inactive) and -5.1% (inactive) and -4.35% (inactive) |
| CCCCC(O)CCCC | 8.65% (inactive) |
| CCCCCCCC[N+](C)(C)Cc1ccc(C[N+](C)(C)CCCCCCCC)cc1 | 7.5% (inactive) |
| CC(C)(N)COB(c1ccccc1)c1ccccc1 | 99.8% (active) |
| CCCCC(Oc1cc(C(C)(C)C)c(O)c(C(C)(C)C)c1)C(=O)O (configuration not stated) | 99.4% (active) |
| CCc1cc2c(c3c1C(=O)CC3)C(C)(C)CCC2 | 34.6% (inactive) |
| FC(F)(F)c1ccc(Cl)c(NC(=S)SC2CCCCC2)c1 | 99.2% (active) |
| Nc1ccc(S(=O)(=O)O)c2ccccc12 | -18.1% (inactive) and 3.25% (inactive) and 3.85% (inactive) |
| Nc1ccc(-c2cccc(-c3ccccc3)c2)cc1 | 97.7% (active) |
| COc1cc(CSc2ccc(O)cc2)cc(OC)c1OC | 84.3% (active) |
| CNc1ccc([N+](=O)[O-])cc1 | 12.8% (inactive) |
| CCN(CC)CCNc1ccc(C)c2oc3ccc(O)cc3c(=O)c12 | 75.5% (active) |
| CSc1ccccc1C(=O)O | -1.9% (inactive) and -7.55% (inactive) and 25.9% (inactive) |
| Cc1cc2c(c3c1C(=O)CC3)C(C)(C)CC2(C)C | 9.15% (inactive) |
| OC(c1ccccc1)C(O)c1ccccc1 (configuration not stated) | -4.45% (inactive) and -6.3% (inactive) and 14.8% (inactive) |
| Cc1ccc(S(=O)(=O)OCC(O)C(O)COS(=O)(=O)c2ccc(C)cc2)cc1 (configuration not stated) | -10.2% (inactive) and -4.45% (inactive) and -13.8% (inactive) |
| O=C(O)/C=C\c1cc2ccccc2c2ccccc12 | 98.8% (active) |
| COC(=O)CSc1nc2[nH]c(SC)c(C(N)=O)c2c(=O)n1-c1ccccc1 | 29.4% (inactive) |
| COc1ccc(C(=O)Nc2ccc(Cl)cc2)cc1 | 1.85% (inactive) |
| CC(=O)OC1COC(SC(=N)N)C(OC(C)=O)C1OC(C)=O (configuration not stated) | 15.8% (inactive) and 17.9% (inactive) and -1.25% (inactive) |
| C=CCOC(=O)CCC(=O)N(CC)CC | -12.7% (inactive) |
| N#CCC(=O)N/N=C(/CC1(O)C(=O)Nc2c(Cl)cc(Cl)cc21)c1ccccc1 (configuration not stated) | 59.6% (inactive) |
| COC1OC2COC(c3ccccc3)OC2C(O)C1O (configuration not stated) | -11.6% (inactive) and -15.6% (inactive) and -3.65% (inactive) |
| N#Cc1ccccc1[N+](=O)[O-] | 20.4% (inactive) |
